Results published in PubChem BioAssay (NCATS).
A number with no mark means an inactive call. Records with an inconclusive call do not appear. Activity calls are given as the source filed them. Calls follow the shape of the dose curve; as a rule, active = well fitted curve in the direction sought with a large enough effect; inconclusive = small, poorly fitted or top-dose-only effect, or another doubt; inactive = no such curve, though single readings can be large; an effect the other way counts as inactive or inconclusive.

How the values were obtained:
[1] = biological target: Cytochrome P450 3A4 (Homo sapiens) (UniProt P08684); test: qHTS Assay for Inhibitors and Substrates of Cytochrome P450 3A4 (AID 884); also: potency is read from the fitted curve at half-maximal effect; nearly all actives have a fitted effect of over 50% in size
Chain of Cytochrome P450 3A4 (Homo sapiens) (P08684 whole entry, looked up): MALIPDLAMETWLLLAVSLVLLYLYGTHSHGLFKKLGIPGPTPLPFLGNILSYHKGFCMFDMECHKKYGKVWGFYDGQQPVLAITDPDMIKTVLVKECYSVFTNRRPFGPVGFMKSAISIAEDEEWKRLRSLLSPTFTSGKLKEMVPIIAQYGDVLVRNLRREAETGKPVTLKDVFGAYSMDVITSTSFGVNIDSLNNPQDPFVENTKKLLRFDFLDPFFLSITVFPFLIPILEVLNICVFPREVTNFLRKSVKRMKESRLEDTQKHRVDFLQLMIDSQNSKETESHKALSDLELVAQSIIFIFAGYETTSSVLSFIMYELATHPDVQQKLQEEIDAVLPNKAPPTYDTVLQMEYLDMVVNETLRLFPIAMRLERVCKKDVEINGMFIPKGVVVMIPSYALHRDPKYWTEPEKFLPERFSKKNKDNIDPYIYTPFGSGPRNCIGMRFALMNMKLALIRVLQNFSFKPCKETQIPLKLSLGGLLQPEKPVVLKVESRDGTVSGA
Outline: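 20 nM human CYP3A4 with 25 uM Luciferin-PPXE (at KM) in 200 mM KPO4, preincubated 10 min with compound; NADPH regeneration started a 60 min RT reaction. Luciferin detected by luminescence, normalized to 57 uM ketoconazole as full inhibition.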

[2] = biological target: Cytochrome P450 3A4 (Homo sapiens) (UniProt P08684); test: qHTS Assay for Activators of Cytochrome P450 3A4 (AID 885); also: nearly all actives have a fitted effect of over 65% in size
Outline: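 Signal was normalized against complete inhibition by 57 uM ketoconazole. The reaction used 20nM CYP3A4 with 25uM Luciferin-PPXE, 10-min compound preincubation and a 60-min NADPH-supported step at RT.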

Structure (SMILES): CCC1=C(OC(=O)N(CC)CC)N2C(=O)OC(=NCCOC)[C@]2(Cc2ccccc2)[C@H]2C1=CC[C@H]1C(=O)N(CC)C(=O)[C@H]12
- Potency [1]: 5.01 µM (active)
- Potency [2]: inactive

Structure (SMILES): CCc1cc(C(C)=O)c(O)cc1OCCCCCC(C)(C)c1nn[nH]n1
- Potency [1]: 10 µM (active)
- Potency [2]: inactive

Structure (SMILES): CCCNC(=O)OC[C@@H]1O[C@H](c2ccccc2)C=C[C@@H]1Oc1ccc(OC)cc1
- Potency [1]: 3.98 µM (active)
- activity change, positive = activation [2]: -82.9% [at 11.4 µM]

Structure (SMILES): O=C1[C@H]2[C@H]3[C@H](O)[C@H](O)C/C(=N/OC[C@@H](O)COCc4ccco4)[C@@H]3CC[C@@H]2C(=O)N1Cc1ccc2c(c1)OCO2
- Potency [1]: 3.16 µM (active)
- activity change, positive = activation [2]: -99.9% [at 11.4 µM]

Structure (SMILES): CO[C@H]1COC(=O)[C@H](C)NC(=O)C/C=C\[C@@H](C)[C@@H](NS(=O)(=O)c2ccc(C)cc2)COC(=O)[C@H](OCc2ccccc2)/C=C\[C@@H]1C
- Potency [1]: 3.16 µM (active)
- activity change, positive = activation [2]: -79.4% [at 11.4 µM]

Structure (SMILES): Cn1c(=O)c(C(=O)COC(=O)c2cc(-c3ccco3)nc3ccccc23)c(N)n(CC2CC2)c1=O
- Potency [1]: 7.94 µM (active)
- Potency [2]: inactive

Structure (SMILES): C=CC[C@@H]1C=C[C@H](O/N=C(\C)CCN2CCCc3nc(C)c(C)cc32)[C@H](CO)O1
- Potency [1]: 2.51 µM (active)
- activity change, positive = activation [2]: -70.1% [at 11.4 µM]

Structure (SMILES): O=C(O)c1sccc1S(=O)(=O)Nc1ccccc1N1CCCCC1
- Potency [1]: 15.8 µM (active)
- Potency [2]: inactive

Structure (SMILES): [C-]#[N+]/C(C#N)=C\c1cc(C(C)(C)C)c(O)c(C(C)(C)C)c1
- Potency [1]: 3.98 µM (active)
- Potency [2]: inactive
